In PubChem BioAssay AID1159580 (chemical genetic matrix, 2015):
In all, about 5,500 compounds went through this assay and about 2,000 (36%) were called active. Not shown: some 18% with an inconclusive outcome. Cut-off read from the data, not from the text of the source: active = normalized growth mostly below about 0.91 (no sharp cut-off); inconclusive = no clear call, values can overlap the other calls; inactive = mostly above about 0.92. The list shows a part of the results.

Assay: chemical genetic growth profiling, strain panel (AID 1159580);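 note: tested at 20 µM; growth read once vehicle control cultures reached saturation at 30 °C; 1 = growth at the plate median or of vehicle wells; lower values mean less growth of the strain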
Conditions: S. cerevisiae deletion strains, growth OD

Measured: normalized growth

C[C@@H]1O[C@@H](O[C@H]2C[C@@H](O)[C@]3(CO)[C@H]4[C@H](O)C[C@]5(C)[C@@H](C6=CC(=O)OC6)CC[C@]5(O)[C@@H]4CC[C@]3(O)C2)[C@H](O)[C@H](O)[C@H]1O
inactive: locus YAL040C, strain CLN3, stronger effect = lower value 0.989 | locus YCL061C, strain MRC1 (second series), stronger effect = lower value 0.996 | locus YDR150W, strain NUM1, stronger effect = lower value 1 | locus YDR363W, strain ESC2, stronger effect = lower value 0.984 | locus YER002W, strain NOP16, stronger effect = lower value 1.02 | locus YGR078C, strain PAC10, stronger effect = lower value 0.985 | locus YGR229C, strain SMI1, stronger effect = lower value 0.993 | locus YJR075W, strain HOC1, stronger effect = lower value 0.997 | locus YMR263W, strain SAP30, stronger effect = lower value 0.996 | locus YMR307W, strain GAS1, stronger effect = lower value 0.995 | locus YNL175C, strain NOP13, stronger effect = lower value 1.02 | locus YNL197C, strain WHI3, stronger effect = lower value 1.03 | locus YNL224C, strain SQS1, stronger effect = lower value 0.988 | locus YOR083W, strain WHI5 (second series), stronger effect = lower value 1
